The subject of this test is VDR:RXRa (NR concentration 270 nM, RXRa partner concentration 90 nM). Put plainly: PBM binding z-score (relative to random genomic background probes); higher = stronger binding; sequences stand for … in GC…GCGATTGACAGCGTAGAATGAAGG
Here is the method: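 Protein-binding microarray (Agilent 4x180K custom design, double-stranded 60-nt probes: 5' GC cap, 34-nt variable region, 24-nt constant primer region; full probe sequence given). Purified or IVT nuclear receptor:RXRα heterodimers (3:1 NR:RXRα, mostly 270:90 nM) or homodimers were incubated for 1 h in PBS with 2% milk and no ligand, then detected with Alexa488 antibodies. Fluorescence from o1-orientation probes (~5 replicates averaged) was converted to z-scores against 500 random hg19 background probes. Variable regions are seed direct-repeat (DR0–DR5) sites, all their single-nucleotide variants and half-site ablations.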
In turn, CCGACTGGGGCAAAGGGTACCATACTCAGTACGA gave a PBM binding z-score of 0.4.

Sequence TTACCAAGGTGAGCTGACGTCGTTGATCCAACTC yielded a PBM binding z-score of -0.477.

In turn, CCAGACAGGCGAAAGGTAACTCAGTCTGGTACGC gave a PBM binding z-score of -0.255.

Turning to TCATATAGGTAAACAGGTGAAGGTCCGTAAGTTA, the PBM binding z-score is 0.989.

For the sequence CGTCCAAGGTCAGAGAGGTCAGTTAATGCCGAGT, the PBM binding z-score came out at 7.74.

CCTACTGGGCCAAAGCTCATTGATTCCAATGCTC gave a PBM binding z-score of -0.593.

Sequence TGAATGAGGGTAAAGATCAGGGAACGTGGCGTCG registered a PBM binding z-score of -0.0441.

In turn, CGAACTAGGTCATTGACAGGACAGTTAATAGTAA displayed a PBM binding z-score of 2.16.

With GCAATTAGTTGAAAGGGCAACCGAATGATTCTCG, the PBM binding z-score was 0.238.

Sequence CAAACTAGGTCAAGAGGGCAAAGTCCGCTTCCCG came in with a PBM binding z-score of 3.46.

On to GGAACGAGGGCGTTCGAGTTGATAGCATGGCGAT, for which the PBM binding z-score came out at 2.22.

For the sequence CGTGCAAGGTCAAAGGTCAGTGAAGAGATGACGG, the PBM binding z-score was 6.7.

On to CGTCCAAGGTCAGAGGGGTCAGTGAATGCCGAGT, for which the PBM binding z-score came to 7.48.

AGAATGAGGTGACCAAAGATCAGGGAAACGCTTG yielded a PBM binding z-score of 0.0943.

For the sequence CAAACTAGGTCATGGTCAAAGTCGGTTTGTGCCA, the PBM binding z-score was determined as 2.18.

For the sequence CCAGACAGGTGAAAGGTAACGCAGTCTGGTACGC, the PBM binding z-score came to 0.77.

For TCATATAGGTAAATGCTAGGTGAAAGTCCGATCT, the PBM binding z-score amounted to 0.886.

The sequence CCTAGTTGGTCATGAGGTCACACACCGGATATGA registered a PBM binding z-score of 4.97.

The sequence CCTGCTAGATCAATGGTCAGCTAAAGCAGCTCGC displayed a PBM binding z-score of -0.615.

Sequence AGAATGAGGTTAATAAGATCAGGGAATTGCGGTC yielded a PBM binding z-score of 2.02.

As for CCTACTGGGCCATCAGGTCATTGAAATCAACGTT, the PBM binding z-score turned out to be 1.28.

In turn, TCTTGTAGATCAAGCAGGTTAAGGAAGCCTGAGT gave a PBM binding z-score of -0.0838.

TCATATAGGTAAAAGGTGGAAGTCGGTGTGGTAA had a PBM binding z-score of 1.11.

Consider CCGACTGCGGCAAAGGTTACCATACTCAGTACGA, for which the PBM binding z-score was 0.959.

Consider CGTAGTTGGTCAAGGTCACACACGCTATAGGTAC, for which the PBM binding z-score came out at 4.2.

CGACCAAGGTGAACAAGGTCGTTGATTACTATTC showed a PBM binding z-score of 6.02.

CGTCCAAGGTCAGGGAGGTCAGTGAATGCCGAGT: the PBM binding z-score turned out to be 7.3.

With GTACCAGGGTGAATAGGTCGTTGATGAGTAGGCG, the PBM binding z-score is 1.

Turning to ACAAACAGGTGATGAAGGTAACTCAGGCTATCAT, the PBM binding z-score was found to be 0.56.

Regarding TCATATAGGTAATACAGGAGAAAGTCGGCATCTA, the PBM binding z-score amounted to 0.996.

As to ACTAGCAGGCCAAGTTTGGGCCACTCAAACAAAG, the PBM binding z-score is -0.648.

On to ATCGAAAGGTCGTGAGGTGAGGATACAGAAAGGC, for which the PBM binding z-score is 3.46.

In the case of TTACCAAGGTGAAAGATCGTTGATGCACGCCTTG, the PBM binding z-score was 0.0935.

Sequence CCTTACGGGTCACAAGGTTATAGCACGACGAGCG yielded a PBM binding z-score of 4.37.

In turn, ATACCAAGGTGATCGTGTGGTCGTTGATACTAAC had a PBM binding z-score of 0.0148.

In turn, ATCGAAAGGTCGAAGGCGAGTATACCCACCCGAA showed a PBM binding z-score of 2.22.

The sequence ATCTCTAGGTAAAGATAGTTAAGTGAATGCAAAT displayed a PBM binding z-score of 0.487.

On to GCTGACAGGTGAAACGCAGGTAACTCAGGGTGGC, for which the PBM binding z-score was -0.355.

In turn, CCAGACAGGTGAGAAGGTAGCTCAGCCTCGATTA gave a PBM binding z-score of -0.387.

The sequence CCTACTGGGCCATCAGGTCATGGATATCAACGTT came in with a PBM binding z-score of 1.54.
